Inconclusive results are not listed. Where a call stands in place of a potency, no number is given. Activity calls are given as the source filed them. Calls follow the shape of the dose curve; as a rule, active = well fitted inhibition curve with a large enough effect; inconclusive = small, poorly fitted or top-dose-only effect; inactive = no such curve, though single readings can be large or run the other way.

37 compounds from PubChem BioAssay AID1347147 (National Center for Advancing Translational Sciences (NCATS), 2019) can be followed below.
Potency is read from the fitted curve at half-maximal effect.

N-terminal Xaa-Pro-Lys N-methyltransferase 1 (Homo sapiens), sequence (Q9BV86 whole entry, looked up): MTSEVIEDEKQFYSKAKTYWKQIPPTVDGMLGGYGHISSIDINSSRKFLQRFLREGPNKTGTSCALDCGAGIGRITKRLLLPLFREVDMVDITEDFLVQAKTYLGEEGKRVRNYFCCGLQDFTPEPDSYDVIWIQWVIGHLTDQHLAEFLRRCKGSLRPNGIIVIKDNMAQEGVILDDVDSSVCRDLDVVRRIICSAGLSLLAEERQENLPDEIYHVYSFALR

The target of this assay is N-terminal Xaa-Pro-Lys N-methyltransferase 1 (Homo sapiens) (UniProt Q9BV86). The assay can be described thus: qHTS Assay for Inhibitors of N-terminal methyltransferase 1 (NTMT1): MTaseGlo Confirmatory Screen, Round 2. The note with it: NTMT1 enzyme, MTase-Glo SAH luminescence; series mostly up to 57.4 µM. The essentials:
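NTMT1 (125 nM) with 100 µM SAM was preincubated ~15 min with compound, then 1 µM SPKRIA peptide was added for 30 min at RT. SAH was detected by MTase-Glo luminescence, normalized to no-enzyme and DMSO controls, and fitted to a 4-parameter Hill equation.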
For the compound `CN(C)C(=O)/N=N/C(=O)N(C)C`, the Potency result was “inactive”.
In the case of `Nc1c(S(=O)(=O)O)cc(Nc2ccc(Nc3nc(Cl)nc(Nc4ccc(S(=O)(=O)O)cc4)n3)c(S(=O)(=O)O)c2)c2c1C(=O)c1ccccc1C2=O`, the Potency is 31.6 µM (active).
The value for `O=c1cc(-c2ccccc2)oc2c(O)c(O)ccc12` was “inactive”.
In the case of `Nc1nc2ccc(Cl)cc2c2nc(-c3ccco3)nn12`, the Potency entry was “inactive”.
Turning to `Nc1ncnc2c1ncn2[C@H]1O[C@@H](CNS(=O)(=O)NC(=O)c2cccc(-c3noc(-c4ccccc4F)n3)c2)[C@H](O)[C@@H]1O`, the Potency was 2 µM (active).
The value for `Nc1nc(Cl)nc2c1ncn2[C@@H]1O[C@H](CO)[C@@H](O)[C@H]1O` was “inactive”.
`Nc1nc(F)nc2c1ncn2[C@@H]1O[C@H](CO)[C@@H](O)[C@@H]1O`: the Potency entry was “inactive”.
The value for `OCCN1CCN(CC/C=C2/c3ccccc3Sc3ccc(C(F)(F)F)cc32)CC1` was “inactive”; that for `O=C1NC(=O)C(=Cc2ccc(-c3ccc(F)cc3O)o2)S1` was 35.5 µM (active).
The same measure for `Nc1ncnc2c1ncn2[C@@H]1O[C@H](CO)[C@@H](O)[C@H]1O`: “inactive”; for `COc1cc2c(NC3CCN(C)CC3)cc(N3CCCCN(C)CC3)cc2cc1OCCOCCN(C)C`: “inactive”.
The value for `COC(=O)[C@@H]1[C@H]2C[C@H]3c4[nH]c5ccccc5c4CCN3C[C@@H]2CC[C@@H]1O` was “inactive”; that for `Cc1[nH]c(=O)c(C#N)cc1-c1ccc2nccn2c1` was “inactive”; that for `Nc1nc(Nc2ccccc2)nc2c1ncn2[C@@H]1O[C@H](CO)[C@@H](O)[C@H]1O` was “inactive”.
As for `CNCCc1cnc(CCC(c2ccccc2)c2ccccc2)[nH]1`, the Potency entry was “inactive”.
Consider `Cc1cc2c(cc1Cl)N(C(=O)Nc1ccc(Oc3cccnc3C)nc1)CC2`, for which the Potency result was “inactive”.
For `CSc1ccc(C(=O)c2[nH]c(=O)[nH]c2C)cc1`, the Potency result is “inactive”.
For `NC(Cc1c[nH]c2ccc(O)cc12)C(=O)O` (configuration not stated), the Potency result was “inactive”.
The value for `Nc1nc(=S)c2ncn([C@@H]3O[C@H](CO)[C@@H](O)[C@H]3O)c2[nH]1` was “inactive”.
The value for `S=C(S)N1CCCC1` was “inactive”; that for `CCNC(=O)[C@H]1O[C@H](n2cnc3c(N)nc(NCCc4ccc(CCC(=O)O)cc4)nc32)[C@@H](O)[C@@H]1O` was “inactive”.
With `OCC1OC(n2cnc3c(=S)nc[nH]c32)C(O)C1O` (configuration not stated), the Potency entry is “inactive”.
In the case of `N#C/C(=C\c1ccc(O)c(O)c1)C(=O)NCCCNC(=O)/C(C#N)=C/c1ccc(O)c(O)c1`, the Potency was 7.94 µM (active).
Consider `OCC1OC(n2cnc3c(NO)ncnc32)C(O)C1O` (configuration not stated), for which the Potency result was “inactive”.
The value for `CC(Cc1ccc(O)c(O)c1)C(C)Cc1ccc(O)c(O)c1` (configuration not stated) was 35.5 µM (active); that for `Cc1cccc(C2CN(C)CCc3c2cc(O)c(O)c3Cl)c1` (configuration not stated) was “inactive”; that for `C[C@H](NC(=O)/C(C#N)=C/c1ccc(O)c(O)c1)c1ccccc1` was “inactive”.
The value for `O=C1c2c(O)cc(O)cc2OC(c2ccc(O)c(O)c2)C1O` (configuration not stated) was “inactive”.
As to `COC(=O)C1=C(C)NC(C)=C(C(=O)OC)C1c1ccccc1[N+](=O)[O-]`, the Potency result was “inactive”.
Regarding `CN(C)CCCc1cc(C(=O)Nc2ccc(-c3ccncc3)cc2)ccc1O`, the Potency entry is “inactive”.
The value for `CN(C)CCCN1c2ccccc2Sc2ccc(C(F)(F)F)cc21` was “inactive”; that for `N=c1c[n+](N2CCOCC2)[n-]o1` was “inactive”.
Regarding `Cc1ccc(O)c(N=Nc2ccccc2)n1`, the Potency is 14.1 µM (active).
With `OC[C@H]1O[C@@H](n2cnc3cncnc32)[C@H](O)[C@@H]1O`, the Potency is 5.62 µM (active).
Take `CC(=O)c1ccc2c(c1)N(CCCN(C)C)c1ccccc1S2`: the Potency entry is “inactive”.
As to `CN(C)[C@@H]1C(=O)C(C(N)=O)=C(O)[C@@]2(O)C(=O)C3=C(O)c4c(O)ccc(Cl)c4[C@@H](O)[C@H]3C[C@@H]12`, the Potency entry was “inactive”.
In the case of `Oc1ccc(Cn2cc[nH]c2=S)cc1`, the Potency result is “inactive”.
